According to PubChem BioAssay AID1159580 (chemical genetic matrix, 2015):
Among all 5,500 compounds or so, about 2,000 (36%) were called active. Roughly 18% stayed inconclusive and do not appear here. Cut-off read from the data, not from the text of the source: active = normalized growth mostly below about 0.91 (no sharp cut-off); inconclusive = no clear call, values can overlap the other calls; inactive = mostly above about 0.92. Some of the results follow.

Test: chemical genetic growth profiling, strain panel (AID 1159580);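 note: tested at 20 µM; growth read once vehicle control cultures reached saturation at 30 °C; 1 = growth at the plate median or of vehicle wells; lower values mean less growth of the strain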
Conditions: S. cerevisiae deletion strains, growth OD

Measured: normalized growth

Clc1ccc(CO/N=C(/Cn2ccnc2)c2ccc(Cl)cc2Cl)c(Cl)c1
active: locus YAL021C, strain ccr4, active compounds read low 0.0719 | locus YAL026C, strain drs2, active compounds read low 0.066 | locus YAL030W, strain snc1, active compounds read low 0.062 | locus YBL061C, strain skt5, active compounds read low 0.0675 | locus YBR009C, strain hhf1, active compounds read low 0.0713 | locus YBR023C, strain chs3, active compounds read low 0.0703 | locus YBR171W, strain sec66, active compounds read low 0.084 | locus YBR231C, strain swc5, active compounds read low 0.0712 | locus YBR279W, strain paf1, active compounds read low 0.0663 | locus YCL011C, strain gbp2, active compounds read low 0.0641 | locus YCL016C, strain dcc1, active compounds read low 0.0718 | locus YCL069W, strain vba3, active compounds read low 0.0674 | locus YCR088W, strain abp1, active compounds read low 0.0653 | locus YDL005C, strain med2, active compounds read low 0.0803 | locus YDL040C, strain nat1, active compounds read low 0.0648 | locus YDR001C, strain nth1, active compounds read low 0.0642 | locus YDR069C, strain doa4, active compounds read low 0.07 | locus YDR137W, strain rgp1, active compounds read low 0.106 | locus YDR159W, strain sac3, active compounds read low 0.103 | locus YDR195W, strain ref2 0.146 | locus YDR297W, strain sur2, active compounds read low 0.0626 | locus YDR334W, strain swr1, active compounds read low 0.0671 | locus YDR335W, strain msn5, active compounds read low 0.0633 | locus YDR392W, strain spt3, active compounds read low 0.0807 | locus YEL003W, strain gim4, active compounds read low 0.0579 | locus YEL037C, strain rad23, active compounds read low 0.0606 | locus YEL061C, strain CIN8 (second series), active compounds read low 0.0642 | locus YER015W, strain faa2, active compounds read low 0.0705 | locus YER016W, strain bim1, active compounds read low 0.0699 | locus YER111C, strain swi4, active compounds read low 0.0753 | locus YER155C, strain BEM2 (second series), active compounds read low 0.104 | locus YFR010W, strain ubp6, active compounds read low 0.0725 | locus YGL167C, strain pmr1, active compounds read low 0.0799 | locus YGL173C, strain kem1, active compounds read low 0.0926 | locus YGL227W, strain vid30, active compounds read low 0.067 | locus YGL240W, strain doc1, active compounds read low 0.108 | locus YGL253W, strain hxk2, active compounds read low 0.0581 | locus YHR013C, strain ard1, active compounds read low 0.111 | locus YHR027C, strain rpn1, active compounds read low 0.0678 | locus YHR030C, strain SLT2, active compounds read low 0.11 | locus YHR079C, strain IRE1, active compounds read low 0.138 | locus YHR142W, strain chs7, active compounds read low 0.0783 | locus YJL092W, strain hpr5, active compounds read low 0.0639 | locus YJL095W, strain BCK1 (second series), active compounds read low 0.0624 | locus YJL095W, strain BCK1, active compounds read low 0.119 | locus YJL115W, strain asf1, active compounds read low 0.076 | locus YJL129C, strain trk1, active compounds read low 0.0899 | locus YJL154C, strain vps35, active compounds read low 0.0641 | locus YJL164C, strain tpk1, active compounds read low 0.0663 | locus YJL166W, strain qcr8, active compounds read low 0.0665 | locus YJL187C, strain SWE1, active compounds read low 0.0662 | locus YJR066W, strain TOR1, active compounds read low 0.016 | locus YKL160W, strain elf1, active compounds read low 0.0739 | locus YKR026C, strain gcn3, active compounds read low 0.0685 | locus YKR091W, strain srl3, active compounds read low 0.0651 | locus YLL001W, strain dnm1, active compounds read low 0.0676 | locus YLL026W, active compounds read low 0.0627 | locus YLL041C, strain sdh2, active compounds read low 0.0619 | locus YLR027C, strain aat2, active compounds read low 0.0637 | locus YLR113W, strain HOG1, active compounds read low 0.138 | locus YLR221C, strain rsa3, active compounds read low 0.0614 | locus YLR258W, strain gsy2, active compounds read low 0.0647 | locus YLR262C, strain YPT6 (second series), active compounds read low 0.0952 | locus YLR320W, strain mms22, active compounds read low 0.0852 | locus YLR342W, strain FKS1, active compounds read low 0.0731 | locus YLR357W, strain rsc2, active compounds read low 0.13 | locus YLR370C, strain arc18, active compounds read low 0.0687 | locus YLR384C, strain iki3, active compounds read low 0.0679 | locus YML120C, strain ndi1, active compounds read low 0.0632 | locus YMR058W, strain fet3, active compounds read low 0.0659 | locus YMR125W, strain sto1, active compounds read low 0.0799 | locus YMR129W, active compounds read low 0.0624 | locus YMR205C, strain PFK2, active compounds read low 0.104 | locus YMR231W, strain pep5, active compounds read low 0.205 | locus YNL071W, strain lat1, active compounds read low 0.0653 | locus YNL183C, strain NPR1, active compounds read low 0.0338 | locus YNL209W, strain ssb2, active compounds read low 0.0716 | locus YNL248C, strain rpa49, active compounds read low 0.0816 | locus YNL322C, strain KRE1 (second series), active compounds read low 0.0683 | locus YNR049C, strain mso1, active compounds read low 0.0594 | locus YOR001W, strain rrp6, active compounds read low 0.0749 | locus YOR070C, strain gyp1, active compounds read low 0.0664 | locus YOR080W, strain dia2, active compounds read low 0.0735 | locus YOR083W, strain WHI5, active compounds read low 0.0763 | locus YOR106W, strain vam3, active compounds read low 0.0782 | locus YOR231W, strain MKK1, active compounds read low 0.116 | locus YOR265W, strain rbl2, active compounds read low 0.0668 | locus YOR270C, strain vph1, active compounds read low 0.112 | locus YOR290C, strain snf2, active compounds read low 0.0669 | locus YPL051W, strain arl3, active compounds read low 0.0756 | locus YPL078C, strain atp4, active compounds read low 0.08 | locus YPL106C, strain sse1, active compounds read low 0.105 | locus YPL240C, strain hsp82, active compounds read low 0.0633 | locus YPL256C, strain CLN2, active compounds read low 0.139
